Data reported in the supplement of paper PMC10849652.
Targets with a hit are over-represented here; the source holds about 7,900 in all. About 0.6% of all pairs of compound and target were hits. Values without a mark were called inactive.

How the values were obtained:
Assay in all cases: log2 fold change, soluble protein after heating vs DMSO (PISA); higher = thermal stabilisation; K562 cells, 10 uM, 30 min; active = over 0.2 and 3.5 SD of the protein, either way, in both replicates (recomputed)
bafetinib = compound: Cc1ccc(NC(=O)c2ccc(CN3CC[C@H](N(C)C)C3)c(C(F)(F)F)c2)cc1Nc1nccc(-c2cncnc2)n1 [bafetinib]
Outline: (§1)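 For each measurement, 10 μM compound was applied for 30 min to K562 cells at 2×10^6 cells/mL. Aliquots were heated for 3 min across 48°C-58°C, pooled, and extracted in PBS with 0.5% NP-40 at 4°C; the supernatant after 21,000xg for 90 min was soluble protein. This was quantified by TMTpro 16plex LC-MS/MS with channel sums equalised, and thermal stability was reported relative to control samples from duplicates, on a log2 fold-change scale.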

[1] = compound: Cc1cccc(CC(=O)N2CCc3c2ccc(-c2cn(C)c4ncnc(N)c24)c3F)n1
Outline: as §1

nilotinib = compound: Cc1cn(-c2cc(NC(=O)c3ccc(C)c(Nc4nccc(-c5cccnc5)n4)c3)cc(C(F)(F)F)c2)cn1 [nilotinib]
Outline: as §1

[2] = compound: Cc1nc(Nc2n[nH]c3c2CN(C(=O)N[C@H](CN(C)C)c2ccccc2)C3(C)C)c2sccc2n1
Outline: as §1

dasatinib = compound: Cc1nc(Nc2ncc(C(=O)Nc3c(C)cccc3Cl)s2)cc(N2CCN(CCO)CC2)n1 [dasatinib]
Outline: as §1

[3] = compound: Cc1ncc(-c2ccnc(Nc3ccc(S(C)(=O)=O)cc3)n2)n1C(C)C
Outline: as §1

[4] = compound: Cn1cc(-c2ccc3c(c2)CCN3C(=O)Cc2cccc(C(F)(F)F)c2)c2c(N)ncnc21
Outline: as §1

[5] = compound: Cn1cc(-c2ccc3nnc(C(F)(F)c4ccc5ncccc5c4)n3n2)cn1
Outline: as §1

tipifarnib = compound: Cn1cncc1[C@@](N)(c1ccc(Cl)cc1)c1ccc2c(c1)c(-c1cccc(Cl)c1)cc(=O)n2C [tipifarnib]
Outline: as §1

mubritinib = compound: FC(F)(F)c1ccc(/C=C/c2nc(COc3ccc(CCCCn4ccnn4)cc3)co2)cc1 [mubritinib]
Outline: as §1

[6] = compound: NC(=O)Nc1cc(-c2cccc(F)c2)sc1C(=O)N[C@H]1CCCNC1
Outline: as §1

[7] = compound: NC(=O)c1cnc(N[C@@H]2CCCC[C@@H]2N)nc1Nc1cccc(-n2nccn2)c1
Outline: as §1

[8] = compound: NC1(c2ccc(-c3nc4ccn5c(=O)[nH]nc5c4cc3-c3ccccc3)cc2)CCC1
Outline: as §1

[9] = compound: NCC(=O)Nc1ccc(-n2nc(C(F)(F)F)cc2-c2ccc3c(ccc4ccccc43)c2)cc1
Outline: as §1

entinostat = compound: Nc1ccccc1NC(=O)c1ccc(CNC(=O)OCc2cccnc2)cc1 [entinostat]
Outline: as §1

vorinostat = compound: O=C(CCCCCCC(=O)Nc1ccccc1)NO [vorinostat]
Outline: as §1

citarinostat = compound: O=C(CCCCCCNC(=O)c1cnc(N(c2ccccc2)c2ccccc2Cl)nc1)NO [citarinostat]
Outline: as §1

silmitasertib = compound: O=C(O)c1ccc2c(c1)nc(Nc1cccc(Cl)c1)c1ccncc12 [silmitasertib]
Outline: as §1

[10] = compound: O=C1NC(=O)C(c2cnc3ccccn23)=C1c1cn2c3c(cc(F)cc13)CN(C(=O)N1CCCCC1)CC2
Outline: as §1

[11] = compound: c1cc(OCCN2CCCCC2)cc(-c2n[nH]c3ccc(-c4nnc[nH]4)cc23)c1
Outline: as §1

UniProt Q96EE3, sequence (Q96EE3 whole entry, looked up): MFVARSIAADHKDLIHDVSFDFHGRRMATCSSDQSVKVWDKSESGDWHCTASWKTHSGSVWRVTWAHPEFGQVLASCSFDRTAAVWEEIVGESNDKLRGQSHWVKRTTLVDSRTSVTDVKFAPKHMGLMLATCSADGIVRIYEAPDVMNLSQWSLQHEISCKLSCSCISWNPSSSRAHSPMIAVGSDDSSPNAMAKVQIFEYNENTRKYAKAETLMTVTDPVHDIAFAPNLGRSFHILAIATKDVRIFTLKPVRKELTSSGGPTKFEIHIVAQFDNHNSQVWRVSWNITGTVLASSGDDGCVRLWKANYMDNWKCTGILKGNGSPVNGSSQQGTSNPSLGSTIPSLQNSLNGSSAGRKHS
UniProt Q96EV2, sequence (Q96EV2 whole entry, looked up): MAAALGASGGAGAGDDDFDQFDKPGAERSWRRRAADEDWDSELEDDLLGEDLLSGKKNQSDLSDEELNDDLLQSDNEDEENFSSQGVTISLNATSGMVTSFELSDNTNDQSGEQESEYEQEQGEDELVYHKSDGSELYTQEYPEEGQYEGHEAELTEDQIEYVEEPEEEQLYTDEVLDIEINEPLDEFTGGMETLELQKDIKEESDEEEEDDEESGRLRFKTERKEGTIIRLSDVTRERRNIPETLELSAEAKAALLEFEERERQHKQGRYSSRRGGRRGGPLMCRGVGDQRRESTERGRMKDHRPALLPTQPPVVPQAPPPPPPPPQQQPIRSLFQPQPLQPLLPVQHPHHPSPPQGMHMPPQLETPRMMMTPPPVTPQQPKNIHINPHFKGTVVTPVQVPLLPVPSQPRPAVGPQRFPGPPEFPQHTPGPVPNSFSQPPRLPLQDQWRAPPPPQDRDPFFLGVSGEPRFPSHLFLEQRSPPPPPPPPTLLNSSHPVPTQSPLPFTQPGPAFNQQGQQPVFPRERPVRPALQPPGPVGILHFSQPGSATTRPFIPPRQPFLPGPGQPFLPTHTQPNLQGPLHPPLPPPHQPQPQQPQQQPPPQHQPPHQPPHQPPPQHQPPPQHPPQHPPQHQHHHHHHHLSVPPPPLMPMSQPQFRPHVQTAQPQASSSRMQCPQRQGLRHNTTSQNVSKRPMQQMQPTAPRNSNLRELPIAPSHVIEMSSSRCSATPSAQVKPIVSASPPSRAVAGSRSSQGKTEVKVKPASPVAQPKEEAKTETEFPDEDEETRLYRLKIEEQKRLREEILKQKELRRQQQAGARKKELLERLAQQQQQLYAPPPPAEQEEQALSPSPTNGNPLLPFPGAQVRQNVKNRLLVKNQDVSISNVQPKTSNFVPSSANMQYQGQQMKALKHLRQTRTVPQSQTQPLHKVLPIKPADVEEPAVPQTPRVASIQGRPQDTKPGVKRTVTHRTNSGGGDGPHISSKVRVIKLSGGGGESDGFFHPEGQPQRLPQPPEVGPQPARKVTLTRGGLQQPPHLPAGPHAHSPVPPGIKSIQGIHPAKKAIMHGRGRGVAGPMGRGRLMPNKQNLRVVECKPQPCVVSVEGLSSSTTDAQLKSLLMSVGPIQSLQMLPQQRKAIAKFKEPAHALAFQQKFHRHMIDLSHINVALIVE
UniProt Q96EU6, sequence (Q96EU6 whole entry, looked up): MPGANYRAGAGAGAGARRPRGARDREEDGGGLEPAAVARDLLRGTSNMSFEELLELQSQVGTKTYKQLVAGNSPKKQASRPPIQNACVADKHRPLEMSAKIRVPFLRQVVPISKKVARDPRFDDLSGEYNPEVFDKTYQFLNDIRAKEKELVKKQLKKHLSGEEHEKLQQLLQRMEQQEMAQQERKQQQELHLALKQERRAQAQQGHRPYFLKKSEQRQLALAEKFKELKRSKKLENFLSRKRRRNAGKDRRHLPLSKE
UniProt Q7L4I2, sequence (Q7L4I2 whole entry, looked up): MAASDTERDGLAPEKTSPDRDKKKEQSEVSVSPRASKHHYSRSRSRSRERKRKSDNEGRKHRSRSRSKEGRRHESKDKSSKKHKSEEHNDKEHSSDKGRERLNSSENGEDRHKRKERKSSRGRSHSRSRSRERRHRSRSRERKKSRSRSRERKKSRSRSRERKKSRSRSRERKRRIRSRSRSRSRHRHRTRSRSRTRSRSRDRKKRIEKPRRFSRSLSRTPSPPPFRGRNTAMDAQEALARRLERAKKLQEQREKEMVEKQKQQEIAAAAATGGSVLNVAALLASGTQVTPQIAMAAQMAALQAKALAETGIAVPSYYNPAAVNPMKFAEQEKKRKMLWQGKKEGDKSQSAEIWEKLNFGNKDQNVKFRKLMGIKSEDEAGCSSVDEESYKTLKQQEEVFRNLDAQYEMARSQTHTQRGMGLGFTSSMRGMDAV
UniProt Q9NX18, sequence (Q9NX18 whole entry, looked up): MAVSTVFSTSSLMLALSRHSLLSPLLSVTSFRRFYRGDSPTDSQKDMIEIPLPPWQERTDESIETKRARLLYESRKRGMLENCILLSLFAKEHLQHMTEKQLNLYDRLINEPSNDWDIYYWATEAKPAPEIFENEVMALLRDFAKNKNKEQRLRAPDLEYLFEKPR
UniProt Q06609, sequence (Q06609 whole entry, looked up): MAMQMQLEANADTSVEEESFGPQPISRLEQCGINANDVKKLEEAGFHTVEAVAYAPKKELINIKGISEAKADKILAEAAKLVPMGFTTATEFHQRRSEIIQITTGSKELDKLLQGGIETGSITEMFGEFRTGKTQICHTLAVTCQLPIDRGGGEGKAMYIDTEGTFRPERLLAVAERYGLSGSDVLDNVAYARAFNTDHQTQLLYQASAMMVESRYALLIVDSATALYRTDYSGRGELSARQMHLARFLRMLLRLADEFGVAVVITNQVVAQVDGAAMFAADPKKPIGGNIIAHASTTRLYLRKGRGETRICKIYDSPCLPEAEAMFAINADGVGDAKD
UniProt Q8TDY2, sequence (Q8TDY2 whole entry, looked up): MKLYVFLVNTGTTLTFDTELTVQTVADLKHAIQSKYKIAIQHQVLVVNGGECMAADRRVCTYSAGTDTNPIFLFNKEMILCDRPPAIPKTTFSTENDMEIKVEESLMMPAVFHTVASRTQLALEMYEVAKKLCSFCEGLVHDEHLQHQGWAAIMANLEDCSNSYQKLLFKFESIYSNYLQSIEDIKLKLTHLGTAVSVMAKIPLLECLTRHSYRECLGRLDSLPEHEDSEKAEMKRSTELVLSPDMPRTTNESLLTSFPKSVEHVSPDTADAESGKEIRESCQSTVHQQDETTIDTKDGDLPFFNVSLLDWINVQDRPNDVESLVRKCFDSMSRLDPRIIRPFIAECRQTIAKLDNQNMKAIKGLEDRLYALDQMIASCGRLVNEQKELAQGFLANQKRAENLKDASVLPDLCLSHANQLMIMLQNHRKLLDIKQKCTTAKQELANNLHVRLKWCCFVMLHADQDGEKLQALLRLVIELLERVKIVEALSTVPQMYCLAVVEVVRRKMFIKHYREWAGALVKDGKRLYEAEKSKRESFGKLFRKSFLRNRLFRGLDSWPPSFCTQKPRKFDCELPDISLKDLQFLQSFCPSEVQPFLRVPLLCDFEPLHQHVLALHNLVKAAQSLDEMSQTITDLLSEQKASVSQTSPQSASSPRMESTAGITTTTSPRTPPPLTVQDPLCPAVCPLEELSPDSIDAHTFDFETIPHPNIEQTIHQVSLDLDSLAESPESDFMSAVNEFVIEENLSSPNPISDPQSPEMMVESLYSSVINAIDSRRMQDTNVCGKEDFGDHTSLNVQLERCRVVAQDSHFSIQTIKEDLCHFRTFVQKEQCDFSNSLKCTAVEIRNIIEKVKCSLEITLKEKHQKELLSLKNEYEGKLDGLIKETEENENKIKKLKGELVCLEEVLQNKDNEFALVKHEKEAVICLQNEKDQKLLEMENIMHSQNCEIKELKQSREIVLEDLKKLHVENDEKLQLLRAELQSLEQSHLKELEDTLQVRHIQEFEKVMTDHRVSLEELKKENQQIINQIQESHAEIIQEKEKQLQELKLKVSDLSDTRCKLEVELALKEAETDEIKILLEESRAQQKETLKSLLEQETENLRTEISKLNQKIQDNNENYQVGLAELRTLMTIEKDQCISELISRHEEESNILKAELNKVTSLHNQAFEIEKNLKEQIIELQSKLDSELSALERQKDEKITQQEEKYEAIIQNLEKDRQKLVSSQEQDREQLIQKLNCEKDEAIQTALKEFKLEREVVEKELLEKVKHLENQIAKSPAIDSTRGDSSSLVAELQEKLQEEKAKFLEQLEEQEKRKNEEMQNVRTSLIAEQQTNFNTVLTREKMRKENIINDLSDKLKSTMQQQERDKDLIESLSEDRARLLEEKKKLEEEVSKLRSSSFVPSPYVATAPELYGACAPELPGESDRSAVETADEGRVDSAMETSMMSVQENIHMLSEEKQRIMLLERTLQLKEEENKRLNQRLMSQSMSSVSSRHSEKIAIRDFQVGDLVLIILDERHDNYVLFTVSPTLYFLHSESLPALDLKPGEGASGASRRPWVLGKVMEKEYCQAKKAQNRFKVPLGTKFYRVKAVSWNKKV
UniProt Q9BQY4, sequence (Q9BQY4 whole entry, looked up): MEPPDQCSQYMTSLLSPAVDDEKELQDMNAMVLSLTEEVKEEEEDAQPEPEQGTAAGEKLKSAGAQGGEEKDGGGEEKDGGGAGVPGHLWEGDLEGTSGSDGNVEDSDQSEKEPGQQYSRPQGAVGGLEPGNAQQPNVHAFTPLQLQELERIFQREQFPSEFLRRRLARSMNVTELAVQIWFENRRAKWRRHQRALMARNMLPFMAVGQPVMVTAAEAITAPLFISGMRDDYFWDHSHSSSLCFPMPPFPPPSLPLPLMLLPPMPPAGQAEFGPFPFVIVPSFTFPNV
UniProt Q15050, sequence (Q15050 whole entry, looked up): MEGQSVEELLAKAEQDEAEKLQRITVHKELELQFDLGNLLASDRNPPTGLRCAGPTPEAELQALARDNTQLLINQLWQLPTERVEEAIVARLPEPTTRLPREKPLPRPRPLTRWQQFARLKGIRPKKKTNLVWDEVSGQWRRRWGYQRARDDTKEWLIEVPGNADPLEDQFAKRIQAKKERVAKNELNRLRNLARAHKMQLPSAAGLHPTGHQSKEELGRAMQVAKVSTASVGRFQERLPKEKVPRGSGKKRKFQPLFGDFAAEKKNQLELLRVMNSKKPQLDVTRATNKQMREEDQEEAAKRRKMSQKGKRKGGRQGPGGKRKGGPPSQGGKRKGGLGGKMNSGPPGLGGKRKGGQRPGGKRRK

Target | log2 fold change (bafetinib) | log2 fold change [1] | log2 fold change (nilotinib) | log2 fold change [2] | log2 fold change (dasatinib) | log2 fold change [3] | log2 fold change [4] | log2 fold change [5] | log2 fold change (tipifarnib) | log2 fold change (mubritinib) | log2 fold change [6] | log2 fold change [7] | log2 fold change [8] | log2 fold change [9] | log2 fold change (entinostat) | log2 fold change (vorinostat) | log2 fold change (citarinostat) | log2 fold change (silmitasertib) | log2 fold change [10] | log2 fold change [11]
RPS5 (UniProt P46782) | 0.2 | 0.002 | 0.046 | 0.178 | 0.069 | -0.035 | -0.122 | -0.08 | 0.042 | 0.007 | 0.035 | 0.105 | 0.153 | 0.133 | -0.043 | 0 | -0.052 | -0.07 | 0.094 | -0.12
SDHAF2 (UniProt Q9NX18) | -0.083 | 0.166 | -0.02 | 0.022 | 0.057 | -0.007 | 0.056 | 0.017 | 0.007 | 0.058 | -0.005 | 0.156 | -0.089 | -0.007 | -0.04 | -0.156 | -0.026 | -0.007 | -0.101 | -0.015
RANBP2 (UniProt P49792) | -0.092 | 0.197 | -0.05 | 0.087 | -0.011 | -0.043 | -0.047 | -0.051 | -0.036 | -0.073 | 0.063 | -0.05 | 0.01 | 0.005 | 0.009 | -0.034 | -0.037 | 0.001 | -0.049 | 0.019
RPS9 (UniProt P46781) | 0.318 | -0.001 | 0.003 | 0.206 | 0.106 | -0.035 | -0.176 | -0.088 | 0.067 | -0.09 | 0.07 | 0.127 | 0.202 | 0.073 | -0.058 | -0.007 | -0.058 | 0.007 | 0.076 | -0.152
SEH1L isoform 1 (UniProt Q96EE3) | -0.083 | 0.051 | 0.012 | -0.081 | -0.008 | -0.028 | 0.015 | -0.037 | -0.11 | 0.031 | 0.007 | -0.027 | -0.014 | -0.004 | -0.04 | 0.022 | 0.064 | 0.076 | -0.027 | -0.065
RSRC2 (UniProt Q7L4I2) | -0.091 | -0.091 | 0 | -2.11 (active) | 0.002 | -0.028 | -0.007 | -0.056 | 0.012 | 0.02 | -0.05 | 0.111 | -0.001 | -0.019 | -0.01 | -0.029 | 0.038 | -0.13 | 0.023 | -0.034
RBM33 (UniProt Q96EV2) | -0.055 | 0.012 | -0.036 | -0.143 | 0.013 | -0.11 | 0.024 | -0.013 | 0.085 | -0.004 | 0.019 | -0.055 | -0.024 | 0.003 | 0.027 | 0.037 | 0.042 | 0.038 | -0.003 | -0.046
RRS1 (UniProt Q15050) | 0.121 | -0.125 | -0.024 | 0.073 | 0.161 | 0.267 | -0.431 | -0.165 | 0.105 | -0.226 | 0.06 | 0.143 | 0.233 | 0.211 | -0.087 | -0.063 | -0.081 | 0.291 | 0.438 | -0.107
RETREG3 (UniProt Q86VR2) | -0.164 | -0.032 | 0.015 | 0.003 | -0.045 | 0.033 | -0.007 | 0.11 | -0.034 | 0 | 0.046 | -0.033 | -0.047 | 0.048 | 0.007 | -0.045 | 0.003 | 0.04 | -0.086 | -0.03
SH3GLB2 (UniProt Q9NR46) | -0.029 | 0.044 | -0.051 | -0.15 | -0.147 | -0.066 | 0.006 | -0.1 | -0.091 | 0.098 | -0.105 | -0.13 | -0.163 | 0.004 | 0.069 | 0.081 | 0.059 | 0.015 | -0.028 | -0.13
RRP36 (UniProt Q96EU6) | 0.428 | 0.054 | -0.007 | 0.203 | 0.164 | -0.011 | -0.319 | -0.016 | 0.208 | -0.132 | 0.115 | 0.108 | 0.271 | 0.098 | -0.073 | -0.024 | -0.04 | 0.143 | 0.264 | -0.118
RB1CC1 (UniProt Q8TDY2) | -0.037 | 0.014 | 0.009 | 0.078 | -0.103 | -0.012 | 0.029 | 0.017 | -0.069 | 0.026 | 0.009 | 0.124 | 0.126 | -0.022 | 0.001 | 0.047 | 0.114 | -0.08 | -0.077 | 0.111
RPS27A (UniProt P62979) | 0.147 | 0.023 | 0.056 | 0.2 | 0.119 | 0.007 | -0.172 | 0 | 0.079 | -0.121 | 0.024 | 0.16 | 0.286 | 0.177 | -0.047 | -0.007 | -0.211 | 0.05 | 0.064 | -0.06
RAD51 (UniProt Q06609) | -0.002 | 0.021 | -0.082 | -0.006 | -0.009 | 0.04 | 0.037 | 0.003 | 0.11 | -0.017 | 0.051 | -0.019 | -0.057 | 0.031 | 0.001 | 0.047 | 0.018 | -0.003 | -0.014 | -0.012
RHOXF2 (UniProt Q9BQY4) | -0.05 | -0.215 (active) | 0.009 | -0.007 | 0.053 | -0.058 | 0.008 | -0.035 | 0.048 | 0.06 | 0.004 | 0.015 | 0.039 | 0.013 | -0.002 | -0.091 | 0.006 | 0.045 | -0.023 | -0.036
